# Test results from publication PMC5700166.
# Numbering of substitutions follows the chain as printed.
# Assays:
# Assay in all cases: protein-binding microarray (PBM); PBM: ~300 nM protein, 6 mM HEPES pH 7.8, 80 mM KCl, 0.5 mM EDTA, 0.5 mM EGTA, 6% glycerol, 35 ng/ul poly-dIdC, 1% milk, 1 h, room temperature; Ap Aiptasia and Nv Nematostella (sea anemones) / Co Capsaspora / Aq Amphimedon (sponge) / Dm Drosophila / Hu human; RHD is the Rel homology domain; high values mean tight binding
# Settings in all cases: dsDNA, one strand shown
# [1] = biological target: T1, GST-Nv-NF-kB (Cys allele) (Nematostella vectensis, UniProt E5G601 2-411)
# T1 sequence: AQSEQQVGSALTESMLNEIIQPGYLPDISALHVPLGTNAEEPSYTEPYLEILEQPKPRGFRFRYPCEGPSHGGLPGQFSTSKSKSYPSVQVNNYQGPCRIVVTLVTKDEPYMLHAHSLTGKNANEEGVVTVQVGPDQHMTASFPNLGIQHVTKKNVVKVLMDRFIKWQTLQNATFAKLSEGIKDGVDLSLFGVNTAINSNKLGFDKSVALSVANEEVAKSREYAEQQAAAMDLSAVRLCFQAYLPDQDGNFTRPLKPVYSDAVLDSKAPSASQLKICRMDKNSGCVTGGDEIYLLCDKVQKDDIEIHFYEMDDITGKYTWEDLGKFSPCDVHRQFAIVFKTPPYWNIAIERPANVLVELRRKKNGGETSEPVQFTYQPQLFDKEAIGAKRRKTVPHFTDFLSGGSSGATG
# GST-Co-NF-kB = biological target: T2, GST-Co-NF-kB (Capsaspora owczarzaki, UniProt F1ARL5 200-546)
# T2 sequence: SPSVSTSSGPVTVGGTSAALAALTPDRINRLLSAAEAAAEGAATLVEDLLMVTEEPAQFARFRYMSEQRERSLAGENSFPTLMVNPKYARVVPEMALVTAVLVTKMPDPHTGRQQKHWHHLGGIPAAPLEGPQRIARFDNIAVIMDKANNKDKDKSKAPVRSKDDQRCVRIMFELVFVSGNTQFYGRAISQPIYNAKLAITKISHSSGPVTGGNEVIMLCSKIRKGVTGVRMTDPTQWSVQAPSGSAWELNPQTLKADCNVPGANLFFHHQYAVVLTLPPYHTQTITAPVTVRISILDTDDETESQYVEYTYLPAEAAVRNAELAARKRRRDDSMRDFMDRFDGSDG
# GST-Aq-NF-kB = biological target: T3, GST-Aq-NF-kB (Amphimedon queenslandica, UniProt A9Y5G7 2-389)
# T3 sequence: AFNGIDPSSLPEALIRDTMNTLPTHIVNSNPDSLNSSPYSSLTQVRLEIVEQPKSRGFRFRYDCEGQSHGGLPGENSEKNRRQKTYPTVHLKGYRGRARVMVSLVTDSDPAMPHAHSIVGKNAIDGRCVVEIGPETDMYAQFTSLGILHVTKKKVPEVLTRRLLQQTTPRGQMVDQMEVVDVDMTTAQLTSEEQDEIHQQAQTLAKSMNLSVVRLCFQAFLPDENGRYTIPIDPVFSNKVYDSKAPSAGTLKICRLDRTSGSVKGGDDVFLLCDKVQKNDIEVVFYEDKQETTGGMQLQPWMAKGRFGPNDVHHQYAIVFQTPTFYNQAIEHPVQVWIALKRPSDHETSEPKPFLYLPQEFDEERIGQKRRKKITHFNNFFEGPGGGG
# GST-Dm-Relish = biological target: T4, GST-Dm-Relish (Drosophila melanogaster, UniProt Q94527 99-473)
# T4 sequence: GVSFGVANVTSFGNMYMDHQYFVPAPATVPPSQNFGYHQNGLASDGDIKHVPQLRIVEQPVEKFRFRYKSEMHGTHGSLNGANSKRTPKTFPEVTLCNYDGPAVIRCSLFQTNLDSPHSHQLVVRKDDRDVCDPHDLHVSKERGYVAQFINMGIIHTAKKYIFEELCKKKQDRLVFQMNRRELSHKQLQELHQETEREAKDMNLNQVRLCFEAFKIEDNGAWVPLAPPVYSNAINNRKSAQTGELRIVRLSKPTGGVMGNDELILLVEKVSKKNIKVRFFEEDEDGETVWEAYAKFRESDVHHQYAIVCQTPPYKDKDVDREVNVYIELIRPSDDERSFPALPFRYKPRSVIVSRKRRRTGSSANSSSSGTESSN
# [2] = biological target: T5, GST-Nv-NF-kB (Ser allele) (Nematostella vectensis, UniProt A7UNT2 2-411)
# T5 sequence: T1 sequence with Q21R, C66S, S207N, E215Q, V217A, E225K, A268E, D399E
Sequence,binding signal [1] [z-score],binding signal (GST-Co-NF-kB) [z-score],binding signal (GST-Aq-NF-kB) [z-score],binding signal (GST-Dm-Relish) [z-score],binding signal [2] [z-score]
CCGATTAACATCACATGTGGGAATGATGTTAATCGGGTCTTGATTCGCTTGACGCTGCTG,1.34,2.62,2.05,,
CCGATTAACATCAGGGATCGCCCTGATGTTAATCGGGTCTTGATTCGCTTGACGCTGCTG,1.19,,4.24,3.26,
CCGATTAACATCATTATGGGAAATGATGTTAATCGGGTCTTGATTCGCTTGACGCTGCTG,2.63,2.21,1.44,,
CCGATTAACATCAGGAGTATCCCTGATGTTAATCGGGTCTTGATTCGCTTGACGCTGCTG,,1.01,3.53,,
CCGATTAACATCAACTTTGGGAATGATGTTAATCGGGTCTTGATTCGCTTGACGCTGCTG,1.04,1.7,1.56,,
CCGATTAACATCAGGGCAGTACCTGATGTTAATCGGGTCTTGATTCGCTTGACGCTGCTG,1.21,,3.03,1.84,
CCGATTAACATCAACGGAAATTCTGATGTTAATCGGGTCTTGATTCGCTTGACGCTGCTG,,1.34,1.24,,
CCGATTAACATCAGGTAATTTACTGATGTTAATCGGGTCTTGATTCGCTTGACGCTGCTG,1.68,1.89,2.13,5.32,
CCGATTAACATCAAGGTATTTCCTGATGTTAATCGGGTCTTGATTCGCTTGACGCTGCTG,1.66,,3.84,3.08,1.29
CCGATTAACATCACCCATGGGAATGATGTTAATCGGGTCTTGATTCGCTTGACGCTGCTG,1.13,2.05,2.51,1.03,
CCGATTAACATCAGGATTTTACCTGATGTTAATCGGGTCTTGATTCGCTTGACGCTGCTG,2.01,,3.66,3.21,
CCGATTAACATCACAAATGGGAATGATGTTAATCGGGTCTTGATTCGCTTGACGCTGCTG,1.95,1.92,2.36,1.56,
CCGATTAACATCAGGAAAAAACCTGATGTTAATCGGGTCTTGATTCGCTTGACGCTGCTG,1.77,,3.37,3.66,2.77
CCGATTAACATCAATTGGGAAATTGATGTTAATCGGGTCTTGATTCGCTTGACGCTGCTG,3.36,1.8,1.63,1.48,3.48
CCGATTAACATCAGACATGGGAATGATGTTAATCGGGTCTTGATTCGCTTGACGCTGCTG,1.46,2.4,1.94,,
CCGATTAACATCAGGAAAAGTCCTGATGTTAATCGGGTCTTGATTCGCTTGACGCTGCTG,1.25,,3.07,2.98,
CCGATTAACATCAGGAAGTTACCTGATGTTAATCGGGTCTTGATTCGCTTGACGCTGCTG,1.29,,2.57,2.36,1.31
CCGATTAACATCAGAAATTACCATGATGTTAATCGGGTCTTGATTCGCTTGACGCTGCTG,1.45,,1.16,2.33,
CCGATTAACATCACTTTGGGAAATGATGTTAATCGGGTCTTGATTCGCTTGACGCTGCTG,1.89,2.05,1.28,,
CCGATTAACATCAGAAATGGGAATGATGTTAATCGGGTCTTGATTCGCTTGACGCTGCTG,2.45,1.87,2.5,,
CCGATTAACATCATTTCCCAAAATGATGTTAATCGGGTCTTGATTCGCTTGACGCTGCTG,2.55,1.54,1.26,1.36,
CCGATTAACATCAAGGAATTTCCTGATGTTAATCGGGTCTTGATTCGCTTGACGCTGCTG,1.75,,4.35,2.04,
CCGATTAACATCAACCATGGGAATGATGTTAATCGGGTCTTGATTCGCTTGACGCTGCTG,1.18,1.67,1.99,,
CCGATTAACATCAGGAATTTACCTGATGTTAATCGGGTCTTGATTCGCTTGACGCTGCTG,3.18,,4.81,4.54,
CCGATTAACATCATTGGGAAAAATGATGTTAATCGGGTCTTGATTCGCTTGACGCTGCTG,2.44,3.75,1.92,,
CCGATTAACATCACGGAAATTTATGATGTTAATCGGGTCTTGATTCGCTTGACGCTGCTG,,1.07,1.74,1.11,
